Data: PubChem BioAssay (NCATS)
Records with an inconclusive call do not appear. Entries that show only a call come without a potency. Calls of active or inactive are those of the source. Unless noted, calls come from the whole dose curve; as a rule, active = well fitted curve in the direction sought with a large enough effect; inconclusive = small, poorly fitted or top-dose-only effect, or another doubt; inactive = no such curve, though single readings can be large; an effect the other way counts as inactive or inconclusive.

What was measured:
[1] = qHTS Assay for Lipid Storage Modulators (AID 1519; calls by dose curve); details: Drosophila S3 cells, BODIPY lipid droplet/cell ratio, laser cytometry, cells loaded with oleic acid
In short: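 Cells seeded at 5,000 per well were treated with compounds over a concentration series and loaded with oleic acid (400 uM, as added). Lipid droplet fluorescence (488 nm excitation, 500-530 nm channel) was read by laser-scanning cytometry and normalized to 20 uM Triacsin C.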

[2] = molecular target: Ubiquitin carboxyl-terminal hydrolase 1 (Homo sapiens) (UniProt O94782); assay: Inhibitors of USP1/UAF1: Pilot qHTS (AID 504865); details: purified USP1/UAF1, Ub-rhodamine cleavage fluorescence; series mostly up to 114 µM; note: nearly all actives have a fitted effect of over 35% in size; note: potency is the fitted concentration of half-maximal effect;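 for activity change, negative = inhibition: rhodamine fluorescence freed from ubiquitin-rhodamine substrate followed over time; top concentration of the series differs between compounds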
Chain of Ubiquitin carboxyl-terminal hydrolase 1 (Homo sapiens) (O94782 whole entry, looked up): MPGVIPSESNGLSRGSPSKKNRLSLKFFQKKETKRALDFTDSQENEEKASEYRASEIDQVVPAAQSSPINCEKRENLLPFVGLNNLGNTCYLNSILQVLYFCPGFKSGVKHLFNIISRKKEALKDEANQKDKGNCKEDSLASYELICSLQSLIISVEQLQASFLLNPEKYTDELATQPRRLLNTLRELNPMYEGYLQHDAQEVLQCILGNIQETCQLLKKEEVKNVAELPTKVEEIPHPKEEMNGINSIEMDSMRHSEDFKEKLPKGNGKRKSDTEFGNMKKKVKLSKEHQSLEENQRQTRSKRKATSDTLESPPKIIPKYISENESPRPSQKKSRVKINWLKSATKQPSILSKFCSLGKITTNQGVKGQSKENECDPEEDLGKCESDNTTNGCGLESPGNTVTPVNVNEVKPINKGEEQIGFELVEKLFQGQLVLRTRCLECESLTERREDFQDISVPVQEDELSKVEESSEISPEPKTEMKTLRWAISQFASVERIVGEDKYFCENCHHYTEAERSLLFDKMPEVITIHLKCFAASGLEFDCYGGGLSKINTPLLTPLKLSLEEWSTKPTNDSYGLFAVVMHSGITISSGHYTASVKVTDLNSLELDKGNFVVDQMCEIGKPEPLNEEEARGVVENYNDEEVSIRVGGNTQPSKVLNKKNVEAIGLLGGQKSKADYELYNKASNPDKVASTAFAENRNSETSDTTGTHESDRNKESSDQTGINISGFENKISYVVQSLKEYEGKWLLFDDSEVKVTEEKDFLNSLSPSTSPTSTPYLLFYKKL
In short: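 Enzyme-free wells gave the negative control, while test wells held 1nM USP1/UAF1 preincubated with compound for 15 min at room temperature. Ub-Rho at 150nM final started the reaction, and fluorescence at 480/540 nm was recorded kinetically.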

[3] = molecular target: Luciferin 4-monooxygenase (Photinus pyralis) (UniProt P08659); assay: Biochemical firefly luciferase enzyme assay for NPC (AID 624030);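 note: purified P. pyralis luciferase at 10 nM with luciferin and ATP substrate; nearly all actives have a fitted effect of over 70% in size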; details: purified P. pyralis luciferase, luminescence, 5 min; series mostly up to 24.9 µM
Chain of Luciferin 4-monooxygenase (Photinus pyralis) (P08659 whole entry, looked up): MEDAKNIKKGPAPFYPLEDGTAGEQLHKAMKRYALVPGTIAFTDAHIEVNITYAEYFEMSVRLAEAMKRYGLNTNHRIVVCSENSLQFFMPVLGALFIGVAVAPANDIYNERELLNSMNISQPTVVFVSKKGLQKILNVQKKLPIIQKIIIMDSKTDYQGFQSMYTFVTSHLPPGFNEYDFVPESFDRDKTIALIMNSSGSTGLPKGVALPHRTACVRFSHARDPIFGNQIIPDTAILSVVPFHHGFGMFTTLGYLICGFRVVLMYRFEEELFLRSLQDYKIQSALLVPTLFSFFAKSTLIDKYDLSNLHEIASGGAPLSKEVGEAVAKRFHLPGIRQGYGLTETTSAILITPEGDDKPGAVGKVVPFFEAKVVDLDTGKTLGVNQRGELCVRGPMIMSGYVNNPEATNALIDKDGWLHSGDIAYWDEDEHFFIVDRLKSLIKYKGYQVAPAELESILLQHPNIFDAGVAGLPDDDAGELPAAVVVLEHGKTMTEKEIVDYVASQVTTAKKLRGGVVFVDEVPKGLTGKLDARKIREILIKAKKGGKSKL
In short: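 Counter-screen for direct inhibition of the luciferase enzyme by approved-drug library compounds, run at 10 nM enzyme in 50 mM Tris acetate (final). Luminescence was read within 5 min of enzyme-buffer addition and normalized to PTC124 versus DMSO (0%).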

[4] = S16 Schwann cell PMP22 intronic element beta-lactamase assay (AID 624044; calls by dose curve; note: nearly all actives have a fitted effect of over 15% in size); details: S16 rat Schwann cells, PMP22 element beta-lactamase FRET, 24 h; series mostly up to 17.1 µM
In short: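 Beta-lactamase reporter under a PMP22 intronic regulatory element in stable S16 rat Schwann cells; 24 h compound exposure. 460 nm blue signal normalized between DMSO (0%) and potassium clavulanate, with 535 nm FRET tracking viability; curves classed by r2 and response.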

[5] = qHTS profiling for inhibitors of Plasmodium falciparum proliferation (AID 504749); note: potency is the fitted concentration of half-maximal effect; for all read-outs here: nearly all actives have a fitted effect of over 60% in size; details: P. falciparum in erythrocytes, SYBR Green DNA, 72 h; for activity, negative = inhibition: at 12.8 µM (top of the series)
In short: (§1)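 Fluorescence of SYBR Green-bound parasite DNA, read at 485/535 nm, served as the growth measure. Infected erythrocytes were cultured with compound 72 h; artemisinin (0.29 uM) and DMSO wells defined the normalization range.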

C2A = assay: as above; details: P. falciparum in erythrocytes, SYBR Green DNA, 72 h; series mostly up to 12.8 µM
In short: as §1

CP191 = assay: as above; details: P. falciparum in erythrocytes, SYBR Green DNA, 72 h; series mostly up to 12.8 µM
In short: as §1

CP201 = assay: as above; details: P. falciparum in erythrocytes, SYBR Green DNA, 72 h; series mostly up to 12.8 µM
In short: as §1

CP238 = assay: as above; details: P. falciparum in erythrocytes, SYBR Green DNA, 72 h; series mostly up to 12.8 µM
In short: as §1

CP262 = assay: as above; details: P. falciparum in erythrocytes, SYBR Green DNA, 72 h; series mostly up to 12.8 µM
In short: as §1

CP268 = assay: as above; details: P. falciparum in erythrocytes, SYBR Green DNA, 72 h; series mostly up to 12.8 µM
In short: as §1

CP315 = assay: as above; details: P. falciparum in erythrocytes, SYBR Green DNA, 72 h; series mostly up to 12.8 µM
In short: as §1

DFO2036 = assay: as above; details: P. falciparum in erythrocytes, SYBR Green DNA, 72 h; series mostly up to 12.8 µM
In short: as §1

ECU = assay: as above; details: P. falciparum in erythrocytes, SYBR Green DNA, 72 h; series mostly up to 12.8 µM
In short: as §1

FAB9 = assay: as above; details: P. falciparum in erythrocytes, SYBR Green DNA, 72 h; series mostly up to 12.8 µM
In short: as §1

PC15 = assay: as above; details: P. falciparum in erythrocytes, SYBR Green DNA, 72 h; series mostly up to 12.8 µM
In short: as §1

PC49 = assay: as above; details: P. falciparum in erythrocytes, SYBR Green DNA, 72 h; series mostly up to 12.8 µM
In short: as §1

[6] = molecular target: Cytochrome P450 3A4 (Homo sapiens) (UniProt P08684); assay: qHTS Assay for Inhibitors and Substrates of Cytochrome P450 3A4 (AID 884); details: recombinant CYP3A4, Luciferin-PPXE luminescence; series mostly up to 57.1 µM; note: potency is the fitted concentration of half-maximal effect; nearly all actives have a fitted effect of over 50% in size
Chain of Cytochrome P450 3A4 (Homo sapiens) (P08684 whole entry, looked up): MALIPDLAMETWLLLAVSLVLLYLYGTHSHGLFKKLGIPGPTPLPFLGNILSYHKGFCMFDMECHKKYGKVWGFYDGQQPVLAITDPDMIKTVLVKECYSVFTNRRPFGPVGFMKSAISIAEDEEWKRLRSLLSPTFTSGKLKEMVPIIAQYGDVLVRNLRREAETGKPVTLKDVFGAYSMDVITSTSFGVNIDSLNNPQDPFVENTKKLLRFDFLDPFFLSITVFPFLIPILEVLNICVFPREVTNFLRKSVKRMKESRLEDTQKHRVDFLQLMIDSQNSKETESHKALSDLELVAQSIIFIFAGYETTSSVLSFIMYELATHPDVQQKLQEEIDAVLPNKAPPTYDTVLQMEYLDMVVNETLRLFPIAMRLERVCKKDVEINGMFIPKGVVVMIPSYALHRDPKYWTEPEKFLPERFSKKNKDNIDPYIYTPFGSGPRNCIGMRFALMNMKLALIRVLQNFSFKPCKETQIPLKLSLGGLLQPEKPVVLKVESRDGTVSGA
In short: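 Luminescent readout of luciferin produced by CYP3A4 (20 nM) dealkylation of Luciferin-PPXE, 25 uM (its KM). NADPH-driven reaction ran 60 min at RT after 10 min compound preincubation; data scaled to 57 uM ketoconazole as 100% inhibition.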

[7] = measured here: cell count channel max response
[8] = measured here: lipid channel max response

CCCCC[C@H](O)/C=C\[C@H]1[C@H](C/C=C\CCCC(=O)O)[C@@H](O)C[C@H]1O (tested in a mixture with another compound)
activity change, negative = inhibition ([1]; at 25.7 µM (top of the series)): -0.941% (inactive)
max response [1, 7]: 14.3%
max response [1, 8]: 13.4%
Potency [2]: inactive
Potency [3]: inactive
Potency [4]: inactive
activity, negative = inhibition ([5]; parasite line A): -9.08% (inactive)
activity, negative = inhibition ([5]; parasite line B): -0.0944% (inactive)
Potency (C2A): inactive
Potency (CP191): inactive
Potency (CP201): inactive
Potency (CP238): inactive
Potency (CP262): inactive
Potency (CP268): inactive
Potency (CP315): inactive
Potency (DFO2036): inactive
Potency (ECU): inactive
Potency (FAB9): inactive
Potency (PC15): inactive
Potency (PC49): inactive

Nc1ncn([C@H]2O[C@@H](CO)[C@@H](O)[C@@H]2O)c(=O)n1
activity change, negative = inhibition ([1]; at 25.7 µM (top of the series)): -7.35% (inactive)
max response [1, 7]: -3.14%
max response [1, 8]: -7.83%
Potency [2]: inactive

CC(C)(C)NC(=O)[C@@H]1C[C@H]2CCCC[C@@H]2CN1C[C@H](O)[C@H](Cc1ccccc1)NC(=O)[C@@H](CC(N)=O)NC(=O)c1ccc2ccccc2n1
activity change, negative = inhibition ([1]; at 25.7 µM (top of the series)): -0.923% (inactive)
max response [1, 7]: 1.41%
max response [1, 8]: -0.968%

Cc1cc2ccc(=O)oc2cc1OC[C@@H](O)C(C)(C)O
activity change, negative = inhibition ([1]; at 57.5 µM (top of the series)): 5.47% (inactive)
max response [1, 7]: 13%
max response [1, 8]: 21.2%

C[C@H]1CS(=O)(=O)CCN1/N=C\c1ccc([N+](=O)[O-])o1
activity change, negative = inhibition ([1]; at 25.7 µM (top of the series)): -3.89% (inactive)
max response [1, 7]: -15.4%
max response [1, 8]: -17.6%
Potency [2]: inactive
Potency [3]: inactive
Potency [4]: inactive
activity, negative = inhibition ([5]; parasite line A): -17.9% (inactive)
activity, negative = inhibition ([5]; parasite line B): -12.5% (inactive)
Potency (C2A): inactive
Potency (CP191): inactive
Potency (CP201): inactive
Potency (CP238): inactive
Potency (CP262): inactive
Potency (CP268): inactive
Potency (CP315): inactive
Potency (DFO2036): inactive
Potency (ECU): inactive
Potency (FAB9): inactive
Potency (PC15): inactive
Potency (PC49): inactive

C1CCN2C[C@@H]3C[C@@H](CN4CCCC[C@H]34)[C@H]2C1
activity change, negative = inhibition ([1]; at 25.7 µM (top of the series)): -1.82% (inactive)
max response [1, 7]: -3.93%
max response [1, 8]: -5.58%
Potency [2]: inactive
Potency [3]: inactive
Potency [4]: inactive
activity, negative = inhibition ([5]; parasite line A): 5.24% (inactive)
activity, negative = inhibition ([5]; parasite line B): 14.7% (inactive)
Potency (C2A): inactive
Potency (CP191): inactive
Potency (CP201): inactive
Potency (CP238): inactive
Potency (CP262): inactive
Potency (CP268): inactive
Potency (CP315): inactive
Potency (DFO2036): inactive
Potency (ECU): inactive
Potency (FAB9): inactive
Potency (PC15): inactive
Potency (PC49): inactive

COc1cc(N[C@@H](C)CCCN)c2ncccc2c1
activity change, negative = inhibition ([1]; at 25.7 µM (top of the series)): -1.31% (inactive)
max response [1, 7]: -0.938%
max response [1, 8]: -2.77%
Potency [2]: 3980 nM (active)
Potency [3]: inactive
Potency [4]: inactive
Potency ([5]; parasite line A): 1580 nM (active)
Potency ([5]; parasite line B): 2820 nM (active)
Potency (C2A): 2820 nM (active)
Potency (CP191): 1000 nM (active)
Potency (CP201): 4550 nM (active)
Potency (CP238): 2240 nM (active)
Potency (CP262): 1280 nM (active)
Potency (CP268): 1610 nM (active)
Potency (CP315): 5730 nM (active)
Potency (DFO2036): 3550 nM (active)
Potency (ECU): 1000 nM (active)
Potency (FAB9): 891 nM (active)
Potency (PC15): 1000 nM (active)
Potency (PC49): 2240 nM (active)

CC[C@](C)(CN(C)C)OC(=O)c1ccccc1
activity change, negative = inhibition ([1]; at 25.7 µM (top of the series)): -5.12% (inactive)
max response [1, 7]: -9.58%
max response [1, 8]: -16.2%
Potency [2]: inactive
Potency [3]: inactive
Potency [4]: inactive
activity, negative = inhibition ([5]; parasite line A): 5.48% (inactive)
activity, negative = inhibition ([5]; parasite line B): 4.88% (inactive)
Potency (C2A): inactive
Potency (CP191): inactive
Potency (CP201): inactive
Potency (CP238): inactive
Potency (CP262): inactive
Potency (CP268): inactive
Potency (CP315): inactive
Potency (DFO2036): inactive
Potency (ECU): inactive
Potency (FAB9): inactive
Potency (PC15): inactive
Potency (PC49): inactive

O=c1cc(-c2cccc(O)c2)oc2cc(O)ccc12
Potency [6]: 12600 nM (active)
activity change, negative = inhibition ([1]; at 57.5 µM (top of the series)): 8.05% (inactive)
max response [1, 7]: 22.9%
max response [1, 8]: 28%

CC(C)n1c(/C=C\[C@@H](O)C[C@@H](O)CC(=O)O)c(-c2ccc(F)cc2)c2ccccc21
activity change, negative = inhibition ([1]; at 25.7 µM (top of the series)): -2.74% (inactive)
max response [1, 7]: -6.17%
max response [1, 8]: -6.63%

COC(=O)[C@@H]1[C@@H]2C[C@H]3c4[nH]c5cc(OC)ccc5c4CCN3C[C@@H]2C[C@H](OC(=O)c2cc(OC)c(OC)c(OC)c2)[C@H]1OC
activity change, negative = inhibition ([1]; at 25.7 µM (top of the series)): -6.07% (inactive)
max response [1, 7]: -5.3%
max response [1, 8]: -12.8%

Clc1ccc([C@H](Cn2ccnc2)OCc2c(Cl)cccc2Cl)c(Cl)c1
activity change, negative = inhibition ([1]; at 25.7 µM (top of the series)): -0.836% (inactive)
max response [1, 7]: -18.9%
max response [1, 8]: -21.7%
Potency [3]: inactive
Potency [4]: inactive
Potency ([5]; parasite line B): 3160 nM (active)
Potency (CP191): 3160 nM (active)
Potency (CP238): 3550 nM (active)
Potency (DFO2036): 3550 nM (active)
Potency (ECU): 1780 nM (active)

CC1(C)S[C@@H]2[C@H](NC(=O)[C@@H](N)c3ccccc3)C(=O)N2[C@H]1C(=O)O[C@H]1OC(=O)c2ccccc21
activity change, negative = inhibition ([1]; at 25.7 µM (top of the series)): -2.68% (inactive)
max response [1, 7]: -27.2%
max response [1, 8]: -29.9%
Potency [3]: inactive
Potency [4]: inactive
activity, negative = inhibition ([5]; parasite line A): 9.34% (inactive)
activity, negative = inhibition ([5]; parasite line B): 6.7% (inactive)
Potency (C2A): inactive
Potency (CP191): inactive
Potency (CP201): inactive
Potency (CP238): inactive
Potency (CP262): inactive
Potency (CP268): inactive
Potency (CP315): inactive
Potency (DFO2036): inactive
Potency (ECU): inactive
Potency (FAB9): inactive
Potency (PC15): inactive
Potency (PC49): inactive

CCN(CCCCOC(=O)c1ccc(OC)c(OC)c1)[C@@H](C)Cc1ccc(OC)cc1
activity change, negative = inhibition ([1]; at 25.7 µM (top of the series)): -1.1% (inactive)
max response [1, 7]: -7.41%
max response [1, 8]: -6.28%
Potency [2]: inactive
Potency [3]: inactive
Potency [4]: inactive
activity, negative = inhibition ([5]; parasite line A): -10.8% (inactive)
activity, negative = inhibition ([5]; parasite line B): -8.1% (inactive)
Potency (C2A): inactive
Potency (CP238): inactive
Potency (CP268): inactive
Potency (CP315): inactive
Potency (DFO2036): inactive
Potency (ECU): inactive
Potency (FAB9): inactive
Potency (PC15): inactive
Potency (PC49): inactive

C[C@@H]1O[C@H](O[C@@H]2[C@H](C)O[C@H](O[C@@H]3[C@H](C)O[C@H](O[C@H]4CC[C@]5(C)[C@@H](CC[C@@H]6[C@H]5C[C@@H](O)[C@]5(C)[C@@H](C7=CC(=O)OC7)CC[C@]65O)C4)C[C@@H]3O)C[C@@H]2O)C[C@H](O)[C@@H]1O
activity change, negative = inhibition ([1]; at 25.7 µM (top of the series)): 0.916% (inactive)
max response [1, 7]: 2.04%
max response [1, 8]: 1.22%
Potency [2]: inactive
